Experimental data taken from PubChem BioAssay AID624330 (Southern Research Specialized Biocontainment Screening …, 2012).
Among all 340,000 compounds or so, about 2,100 (0.62%) were called active.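 How the source made its calls: active means first-screen hits whose inhibition reached a set limit at any dose in the follow-up dose series; inconclusive means inhibition above the set first-screen limit but never retested; inactive means the rest.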 Only a sample is shown. Results with a measured potency or affinity are listed apart.

Target: Rac GTPase-activating protein 1 (Homo sapiens) (UniProt Q9H0H5)
Sequence (Q9H0H5 whole entry, looked up): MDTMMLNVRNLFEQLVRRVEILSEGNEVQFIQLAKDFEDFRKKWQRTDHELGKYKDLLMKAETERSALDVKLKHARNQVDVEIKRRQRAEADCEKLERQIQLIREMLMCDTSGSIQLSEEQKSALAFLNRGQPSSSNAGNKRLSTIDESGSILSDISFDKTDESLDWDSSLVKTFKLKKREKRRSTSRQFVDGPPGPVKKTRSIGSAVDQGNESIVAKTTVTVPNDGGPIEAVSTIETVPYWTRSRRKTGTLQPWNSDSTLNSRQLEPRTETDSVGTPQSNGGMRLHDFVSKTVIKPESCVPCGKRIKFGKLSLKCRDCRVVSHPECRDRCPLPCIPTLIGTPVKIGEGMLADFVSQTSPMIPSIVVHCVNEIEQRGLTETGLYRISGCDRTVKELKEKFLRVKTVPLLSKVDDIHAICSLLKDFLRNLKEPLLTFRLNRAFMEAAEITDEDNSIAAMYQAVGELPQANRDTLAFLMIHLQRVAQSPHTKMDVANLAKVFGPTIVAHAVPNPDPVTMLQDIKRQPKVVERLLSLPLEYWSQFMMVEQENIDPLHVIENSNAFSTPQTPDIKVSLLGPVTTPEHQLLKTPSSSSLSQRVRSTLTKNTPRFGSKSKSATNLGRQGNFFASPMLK
Assay: blockers of MgcRacGAP-driven Rac1 GTP hydrolysis – biochemical, ADP Hunter fluorescence, primary and confirmatory, confirmation (AID 624330);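 further: fluorescence reports GDP produced by GAP-driven GTP hydrolysis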
Details: MgcRacGAP-stimulated Rac1 GTP hydrolysis, at 30 µM, hits give high values, GST-tagged Rac1 F28L mutant substrate

inhibition, inactive:
CN(Cc1ccno1)Cc1cn(Cc2ccccc2)nc1-c1ccc2c(c1)OCO2 9.52%
COc1ccc(CCNC(=O)COC(=O)C2COc3ccccc3O2)cc1 (stereo not drawn) 2.96%
CC(=O)N1CCN(S(=O)(=O)c2cccc(C(=O)NCCc3ccc(Cl)cc3)c2)CC1 5.57%
CCOc1ccc(Oc2ccccc2NC(=O)C2=COCCO2)cc1 -5.82%
OCCCNCc1cccc2ccccc12 -2.77%
OCCCNc1c2ccccc2nc2ccccc12 9.86%
COCCCNC(=O)C[C@H]1C[C@H](C(=O)N(C(C)C)C(C)C)[C@@]2(C)c3[nH]c4ccc(Cl)cc4c3CCN2C1=O 4.5%
Cc1ccc(S(=O)(=O)NNC(=O)CCC(=O)Nc2ccccc2Cl)cc1 7.64%
C(/CCc1ccccc1)=N\n1cnnc1 8.49%
Cc1ccc(C(=O)O)cc1-c1ccc(C=C2C(=O)c3ccccc3C2=O)o1 12.9%
CCN(CC)c1ccc(C(=O)O)cc1 -7.19%
O=C(O)c1ccc2c(c1)C(=O)N(Cc1ccco1)C2=O -0.17%
Cc1ccc(C=C2C(=O)c3ccccc3C2=O)o1 8.39%
O=C1C(=Cc2ccco2)C(=O)c2ccccc21 12.3%
O=C(O)c1ccc2c(c1)C(=O)/C(=C/c1ccccc1)C2=O 31.4%
O=C(CN(Cc1ccccc1)C(=O)c1csnn1)NCc1ccc2c(c1)OCO2 -2.73%
CCOc1ncccc1C(=O)OCCCC(=O)c1ccc(Br)cc1 2.15%
COc1ccc(-n2c(-c3ccc(Cl)cc3Cl)n[nH]c2=S)c(OC)c1 -9.67%
COc1cccc(NC(=S)N(CCc2c(C)[nH]c3ccccc23)Cc2cccs2)c1 6.48%
COc1ccc(C(=O)Nc2ccc(C(=O)Nc3nccs3)cc2)cc1[N+](=O)[O-] 10%
CC1=Nc2cccc3cccc(c23)N1 -4.86%
Fc1ccc(C2=Nc3cccc4cccc(c34)N2)cc1 16.5%
OC1CCN(C(=S)Nc2ccc(Oc3ccccc3)cc2)CC1 -10.8%
O=C(Nc1ccccc1)NC1(C(=O)N2CCC(O)CC2)CCCCC1 5.54%
CCOC(=O)C1CCCN(C(=O)C2CCN(C(=O)Nc3ccccc3)CC2)C1 (stereo not drawn) 4.05%
CCOC(=O)C1CCCN(C(=O)Nc2ccccc2)C1 (stereo not drawn) 0.14%
CCCOCC(O)CCc1n[nH]c(=S)n1-c1ccccc1 (stereo not drawn) -1.65%
Cc1ccc(C(=O)COc2ccc3ccc(=O)oc3c2)cc1 8.86%
Cc1cc(C)n(C(=O)c2ccc(NC(=O)C3COc4ccccc4O3)cc2)n1 (stereo not drawn) -9.3%
CC(C)c1onc(C(=O)N2CCN(Cc3ccccc3)CC2)c1[N+](=O)[O-] -1.76%
CNc1ncnc(Sc2nc(N)nc3nc[nH]c23)c1[N+](=O)[O-] -4.52%
Nc1nc(SCc2ccccc2)c2[nH]cnc2n1 5.48%
COC(=O)c1ccc2c(c1)C(=O)/C(=C/c1ccc(O)cc1)O2 30.8%
COC(=O)c1ccc(C(=O)OC)c(NC(=O)COC(=O)c2ccc(OC)c(OC)c2OC)c1 -0.19%
COC(=O)c1ccc(/C=C/C(=O)O)cc1 14.6%
COC(=O)c1ccc2nc(C)c(C)nc2c1 2.34%
C[N+]1=C(/C=C/Nc2ccccc2Cl)C(C)(C)c2ccccc21 -5.94%
COc1ccc(/C=N/Nc2ccc(C(=O)O)cc2)c(OC)c1OC 5.84%
COC(=O)c1cn(Cc2ccccn2)c(=O)c2ccccc12 1.41%
O=C(Nc1ccc(N2CCN(C(=O)c3ccccc3)CC2)cc1)c1cccnc1 4.32%
CCn1cc(C(=O)OCC(=O)Nc2ccc(C(C)C)cc2)c(=O)c2ccc(C)nc21 3.76%
CC(Sc1nnnn1-c1ccc(O)cc1)C(=O)NNC(=O)c1ccc(F)cc1 (stereo not drawn) 2.11%
O=C(NCCN1C(=O)S/C(=C/c2ccccc2)C1=O)C1CC(=O)N(Cc2ccccc2)C1 (stereo not drawn) 7.02%
Cc1c(C)n(CC(O)CNc2ccccc2)c2ccccc12 (stereo not drawn) 20.8%
Cc1c(C)n(CC(O)CNCCO)c2ccccc12 (stereo not drawn) 18.2%
CN1CC(=O)N/C1=N\C(=O)Nc1ccc2c(c1)N(C)C(=O)CS2 2.74%
COc1cc(/C=C/C(=O)OCC(=O)NC(=O)NC(C)C)ccc1OCC#N 0.8%
COc1cc(/C=C/C(=O)OCC(=O)NC(=O)NC(C)(C)C)cc(OC)c1OC 8.1%
COc1cc(/C=C/C(=O)OCC(=O)NC(=O)NC(C)C)cc(OC)c1OC 6.89%
COc1ccc(/C=C/C(=O)OCC(=O)NC(=O)NC(C)(C)C)cc1 2.69%
O=C1c2ccccc2NC(c2ccc([N+](=O)[O-])cc2)N1O (stereo not drawn) 4.29%
O=S(=O)(Nc1cccc(S(=O)(=O)N2CCOCC2)c1)c1ccc(Cl)s1 -0.61%
CCc1nc2sccc2c(=O)n1N -1.25%
O=C(CNC(=O)c1ccccc1)NCCc1ccc(O)c(O)c1 10.9%
CCN(Cc1ccncc1)Cc1cn[nH]c1-c1ccc(OC)cc1F -2.02%
CCN(Cc1ccncc1)Cc1ccc(Br)cc1 28%
CCN(Cc1ccccc1)Cc1ccc(OCc2ccccc2)c(OC)c1 10.8%
COc1ccc(CNCc2ccncc2)c(OC)c1 5.34%
COc1ccc(NC(=O)C2CCN(S(=O)(=O)c3c(C)noc3C)CC2)cc1 8.66%
Cc1cc(C)n2nc(CC(=O)NNC(=O)COc3cccc(C)c3C)nc2n1 -3.96%
CCCCOCCCNC(=O)c1ccc(OC)cc1 4.46%
Cc1cc(Cl)ccc1N(CC(=O)N(C)Cc1ccccc1)S(C)(=O)=O 18.6%
CCC(SC1=N/C(=C/c2ccccc2OC)C(=O)N1c1ccccc1)C(=O)Nc1cc(C)on1 (stereo not drawn) 12.8%
O=c1[nH]c(SCc2ccccc2)nc2c1cnn2-c1ccc(F)cc1 14%
Cc1cc(C)n2nc(C(=O)OCC(=O)N(C)CC(=O)Nc3ccccc3Cl)nc2n1 1.5%
CC(C)CO/C(=N/S(=O)(=O)c1ccccc1)c1ccccc1 5.75%
CS/C(=N\S(=O)(=O)c1ccccc1)c1ccccc1 5.35%
O=C(N/N=C\c1cccnc1)C1c2ccccc2Oc2ccccc21 3.36%
COc1cc(/C=N/NC(=O)C2c3ccccc3Oc3ccccc32)ccc1O 5.77%
Cn1cc(CN2CCC(C(=O)Nc3cccc(-c4cccc(F)c4)c3)CC2)cn1 5.69%
c1ccc(NC2=NCCN2CC2CCCCCC2)cc1 7.17%
O=C(CSc1nnc(-c2cccnc2)o1)Nc1cccc(Cl)c1 4.31%
N#Cc1cccc(NC(=O)CCN2C(=O)C3CCCCC3C2=O)c1 (stereo not drawn) -0.53%
O=C1/C(=C/c2ccc(N3CCCC3)cc2)NC(=S)N1C1CC1 27.1%
O=C1NC(=O)N(c2ccc(Cl)cc2)C(=O)/C1=C/c1ccc2c(c1)CCN2Cc1ccccc1Cl 10.3%
COc1ccc(NC(=O)Nc2ccc3c(c2)C(=O)N([C@H](C)CO)C[C@H](C)[C@@H](CN(C)S(C)(=O)=O)O3)cc1 11.1%
O=S(N1CCCCC1)C12CC3CC(CC(C3)C1)C2 (stereo not drawn) -0.65%
CSC1=C(C#N)C(=O)NC(c2ccccc2O)S1 (stereo not drawn) 25.9%
COc1cccc(NC2=C(C#N)C(=O)NC(c3cccc(OC)c3O)S2)c1 (stereo not drawn) 36.1%
O=C(CCCN1C(=O)c2ccccc2C1=O)Nc1cccc(S(=O)(=O)NC2=NCCC2)c1 9.21%
Cc1ccc(C)c(NC(=O)COC(=O)CCC(=O)c2cccs2)c1 -3.89%
COc1cccc(CNCc2ccc(C(=O)O)cc2)c1OC 1.24%
Cc1cc(=O)oc(C)c1C(=O)NCCCN1CCN(c2ccccc2F)CC1 6.67%
CCOC(=O)c1[nH]c2ccc(C)cc2c1N=CN(CC)CC 17.7%
CCOC(=O)c1[nH]c2ccc(C)cc2c1N=C(C)N(C)C 9.84%
CCOC(=O)c1[nH]c2cc(OC)c(OC)cc2c1NC(=O)c1nonc1C 9.89%
CCOC(=O)c1[nH]c2ccc(OC)cc2c1C 7.86%
COc1ccc(NC(=O)NNC(=O)c2cc3ccccc3cc2O)cc1 11.5%
NC(=O)C1CCCN(S(=O)(=O)c2ccc3ccccc3c2)C1 (stereo not drawn) 2.91%
Cc1onc(-c2ccccc2)c1-c1n[nH]c(=S)n1-c1ccc(C(=O)O)cc1 5.16%
CC(=O)Nc1ccc(S(=O)(=O)N(C)S(=O)(=O)c2ccc(F)cc2)cc1 10.5%
CC(=O)c1cc(CN2CCN(Cc3ccc(C)cc3)C(CCO)C2)cs1 (stereo not drawn) 11.3%
CC(CCN1CCN(c2ccccc2)CC1)c1ccccc1 (stereo not drawn) 0.31%
CCOC(=O)N1CCN(Cc2ccc3ccccc3c2)CC1 28.6%
O=S(=O)(c1ccc2ccccc2c1)N1CCN(CCO)CC1 1.28%
c1ccc2cc(CN3CCOCC3)ccc2c1 1.35%
O=[N+]([O-])c1ccccc1CN1CCN(Cc2ccc3ccccc3c2)CC1 28.3%
CC(CCN1CCOCC1)c1ccccc1 (stereo not drawn) 22.5%
